A short description of assay [1]: BSK_3C_VCAM1: BioMAP Diversity Plus: 3C Assay for Vascular cell adhesion molecule 1 (VCAM1) Biomarker Activity (AID 2282999). The following applies: BioMAP 3C HUVEC, VCAM1 ELISA, cytokine-stimulated; actives raise or lower the signal. In a few lines:
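Human umbilical vein endothelial cells were dosed with compound for 24 h, after which cell-surface VCAM-1 was quantified by ELISA. Bidirectional curve fitting used DMSO as negative control and activity baseline.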

The nature of assay [2]: BSK_4H_Eotaxin3: BioMAP Diversity Plus: 4H Assay for Eotaxin 3 Biomarker Activity (AID 2283000).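 On outcome: CCL26 protein level quantified by ELISA in parallel with SRB cytotoxicity check.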 The following applies: primary human endothelial cells (HUVEC); actives raise or lower the signal. Summed up:
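Chemicals were added to human umbilical vein endothelium cultures, and Eotaxin-3 was quantified by ELISA at 24 h. Values were derived by bidirectional fitting with DMSO serving as negative control and activity baseline.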

For assay [3], the target named is human Peroxisome Proliferator-activated Receptor delta (PPARd), PPARD (gene 5467) (UniProt Q03181). As to the kind of experiment: ATG_PPARd_TRANS: Attagene TRANS-FACTORIAL HepG2 Assay for human Peroxisome Proliferator-activated Receptor delta (PPARd) (AID 2283002; active means hit-call score of the fitted dose curve at least 0.9, where 1 is the maximum). In a few lines:
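Multiplexed trans-activation format: HepG2 liver cells expressing exogenous NR-Gal4 chimeras and GAL4-UAS reporters were exposed for 24 h. Reporter mRNA was detected by RT-PCR with capillary electrophoresis fluorescence; activity fitted as gain of signal relative to DMSO.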

Read-out in assay [4]: Intercellular Adhesion Molecule 1 (ICAM1), ICAM1 (gene 3383)
Kind of assay: BSK_3C_ICAM1: BioMAP Diversity Plus: 3C Assay for Intercellular Adhesion Molecule 1 (ICAM1) Biomarker Activity (AID 2283003). The following applies: primary human endothelial cells (HUVEC); actives raise or lower the signal. Summed up:
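Primary human umbilical vein endothelial cells in the BioMAP 3C system were exposed to chemicals for 24 h, then ICAM-1 was quantified by ELISA. Activity was fitted bidirectionally against the DMSO negative control baseline.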

Assay [5] can be described thus: BSK_3C_Proliferation: Cell Proliferation Assessment in the BioMAP Diversity Plus: 3C Assay (AID 2283006).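 On AC50: potency may reflect either rise or fall in cell number versus DMSO.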 The following applies: primary human endothelial cells (HUVEC). In a few lines: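 Human umbilical vein endothelial cells were grown sub-confluent and exposed to chemical for 48 h, then fixed with 10% TCA and stained with 0.1% sulforhodamine B; absorbance at 560 nm gave relative cell number, fitted bidirectionally against DMSO baseline.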

In assay [6] the target is Peroxisome proliferator-activated receptor gamma (Homo sapiens) (UniProt P37231). As to the kind of experiment: ATG_PPARg_TRANS: Attagene TRANS-FACTORIAL HepG2 Assay for human Peroxisome Proliferator-activated Receptor-gamma (PPARg) (AID 2283007; active means hit-call score of the fitted dose curve at least 0.9, where 1 is the maximum). In a few lines:
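Transient transfection of HepG2 with GAL4-UAS-driven reporter units; chemical dosing 24 h; total RNA → oligo(dT) RT → PCR with reporter primers → 6-FAM primer extension → HpaI digest 2 h 37 C → capillary electrophoresis. Positive direction vs DMSO.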

Assay [7] has as its target Nuclear receptor subfamily 1 group I member 2 (Homo sapiens) (UniProt O75469). Kind of assay: ATG_PXR_TRANS: Attagene TRANS-FACTORIAL HepG2 Assay for human Pregnane X Receptor (PXR) (AID 2283008; active means hit-call score of the fitted dose curve at least 0.9, where 1 is the maximum). In a few lines:
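Fluorescence intensity of FAM-labelled, HpaI-digested reporter amplicons, separated by capillary electrophoresis, quantifies induction. HepG2 cells with PXR-Gal4 trans-reporter system were exposed 24 h; DMSO defines baseline.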

The target of assay [8] is human RAR-related Orphan Receptor beta (RORb), RORB (gene 6096) (UniProt Q92753). As to the kind of experiment: ATG_RORb_TRANS: Attagene TRANS-FACTORIAL HepG2 Assay for human RAR-related Orphan Receptor beta (RORb) (AID 2283010; active means hit-call score of the fitted dose curve at least 0.9, where 1 is the maximum). Summed up:
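HepG2 cells were transiently transfected with multiplexed GAL4-UAS reporter units expressing chimeric nuclear receptor–GAL4 proteins, then dosed for 24 h. Reporter mRNA was quantified by RT-PCR with fluorescent labelling and capillary electrophoresis; gain of signal was fitted relative to DMSO.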

Assay [9] has as its target human RAR-related Orphan Receptor gamma (RORg), RORC (gene 6097) (UniProt P51449). Kind of assay: ATG_RORg_TRANS: Attagene TRANS-FACTORIAL HepG2 Assay for human RAR-related Orphan Receptor gamma (RORg) (AID 2283011; active means hit-call score of the fitted dose curve at least 0.9, where 1 is the maximum). In a few lines: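 First, HepG2 liver cells were transfected with GAL4-UAS-driven reporter constructs and the RORg-Gal4 fusion. Next, they were treated with chemical for 24 h. Finally, reporter mRNA was quantified by RT-PCR and capillary electrophoresis, with upward activity fitted against DMSO.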

The target of assay [10] is Retinoic acid receptor RXR-alpha (Homo sapiens) (UniProt P19793). Kind of assay: ATG_RXRa_TRANS: Attagene TRANS-FACTORIAL HepG2 Assay for human Retinoid X Receptor alpha (RXRa) (AID 2283012; active means hit-call score of the fitted dose curve at least 0.9, where 1 is the maximum). In a few lines:
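HepG2 cells transiently transfected with multiplexed GAL4-UAS reporter units and chimeric NR-GAL4 fusions, dosed 24 h. Reporter mRNA measured by RT-PCR, FAM labelling, HpaI digestion and capillary electrophoresis; gain-of-signal fitted relative to DMSO baseline.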

Assay [11] deals with human Retinoid X Receptor beta (RXRb), RXRB (gene 6257) (UniProt P28702). As to the kind of experiment: ATG_RXRb_TRANS: Attagene TRANS-FACTORIAL HepG2 Assay for human Retinoid X Receptor beta (RXRb) (AID 2283013; active means hit-call score of the fitted dose curve at least 0.9, where 1 is the maximum). In a few lines: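 HepG2 cells transiently transfected with multiplexed reporter units driven by GAL4-UAS and exogenous chimeric NR-Gal4 proteins; treated 24 h. Reporter mRNA measured by RT-PCR, 6-FAM labelling and capillary electrophoresis; gain-of-signal fitted versus DMSO baseline.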

Read-out in assay [12]: E-selectin (Homo sapiens) (UniProt P16581)
As to the kind of experiment: BSK_3C_Eselectin: BioMAP Diversity Plus: 3C Assay for Eselectin Biomarker Activity (AID 2283015).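 On outcome: cell surface E-selectin protein quantified by ELISA 24 h after dosing.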 The following applies: primary human endothelial cells (HUVEC); actives raise or lower the signal. In a few lines:
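ELISA read-out of E-selectin on endothelial monolayers after 24 h chemical treatment. Human umbilical vein primary cells served as the system, with DMSO defining baseline activity for bidirectional fitting.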

Read-out in assay [13]: Monocyte Chemoattractant Protein-1 (MCP1), CCL2 (gene 6347)
Kind of assay: BSK_3C_MCP1: BioMAP Diversity Plus: 3C Assay for Monocyte Chemoattractant Protein-1 (MCP1) Biomarker Activity (AID 2283017). The following applies: primary human endothelial cells (HUVEC); actives raise or lower the signal. Summed up: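 ELISA read-out of MCP-1 from human umbilical vein endothelial cell cultures harvested 24 h post-dosing. Gain or loss of signal was fitted relative to DMSO.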

Read-out in assay [14]: Monocyte Chemoattractant Protein-1 (MCP1), CCL2 (gene 6347)
As to the kind of experiment: BSK_4H_MCP1: BioMAP Diversity Plus: 4H Assay for Monocyte Chemoattractant Protein-1 (MCP1) Biomarker Activity (AID 2283018). The following applies: primary human endothelial cells (HUVEC); actives raise or lower the signal. In a few lines: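 Human umbilical vein endothelial cells (4H system) dosed with chemical; MCP-1 measured by ELISA 24 h after dosing. Bidirectional curve fitting against DMSO negative control as baseline; parallel SRB total-protein staining tracks overt cytotoxicity.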

The target in assay [15] is human Peroxisome Proliferator-activated Receptor alpha (PPARa), PPARA (gene 5465) (UniProt Q07869). Kind of assay: ATG_PPARa_TRANS: Attagene TRANS-FACTORIAL HepG2 Assay for human Peroxisome Proliferator-activated Receptor alpha (PPARa) (AID 2283001; active means hit-call score of the fitted dose curve at least 0.9, where 1 is the maximum). In a few lines: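 HepG2 cells transiently transfected with multiplexed GAL4-UAS reporter units and chimeric NR-Gal4 constructs were dosed for 24 h. Reporter mRNA was measured by RT-PCR with fluorescent labelling and capillary electrophoresis; gain of signal fitted against DMSO.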

Assay [16] addresses human Thyroid Receptor alpha (THRa1), THRA (gene 7067) (UniProt P10827). As to the kind of experiment: ATG_THRa1_TRANS: Attagene TRANS-FACTORIAL HepG2 Assay for human Thyroid Receptor alpha (THRa1) (AID 2283014; active means hit-call score of the fitted dose curve at least 0.9, where 1 is the maximum). In a few lines:
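Reporter transcript induction, read by capillary electrophoresis of 6-FAM-labelled RT-PCR products, reflects activity of a transfected THRa1-Gal4 fusion in HepG2 liver cells. Cells were dosed for 24 h; activity was fitted in the positive direction against DMSO.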

Read-out in assay [17]: Interleukin-1 alpha (IL1a), IL1A (gene 3552)
As to the kind of experiment: BSK_BE3C_IL1a: BioMAP Diversity Plus: BE3C Assay for Interleukin-1 alpha (IL1a) Biomarker Activity (AID 2283016). The following applies: primary human bronchial epithelial cells; actives raise or lower the signal. In a few lines: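 Human primary bronchial epithelial cells (BE3C system) were dosed with compound and IL-1a measured by ELISA 24 h later. Activity was fitted bidirectionally against DMSO baseline; cytotoxicity was tracked in parallel cultures by SRB total-protein staining.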

Assay [18] addresses human Retinoic Acid Receptor beta (RARb), RARB (gene 5915) (UniProt P10826). Kind of assay: ATG_RARb_TRANS: Attagene TRANS-FACTORIAL HepG2 Assay for human Retinoic Acid Receptor beta (AID 2283004; active means hit-call score of the fitted dose curve at least 0.9, where 1 is the maximum). Summed up:
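Transient transfection of HepG2 with multiple reporter units → chemical dosing, 24 h → total RNA isolation → RT with oligo(dT) → reporter-specific PCR, 6-FAM primer extension, HpaI digest → capillary electrophoresis. Positive direction vs DMSO control.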

Assay [19] has as its target Retinoic acid receptor alpha (Homo sapiens) (UniProt P10276). Kind of assay: ATG_RARa_TRANS: Attagene TRANS-FACTORIAL HepG2 Assay for human Retinoic Acid Receptor alpha (RARa) (AID 2283005; active means hit-call score of the fitted dose curve at least 0.9, where 1 is the maximum). In a few lines: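 HepG2 cells transiently transfected with multiple reporter units expressing chimeric RARα-GAL4 fusion, with GAL4-UAS-driven reporters. After 24 h compound exposure, reporter mRNA induction quantified by RT-PCR and capillary electrophoresis with fluorescent labeling; gain-of-signal fitted relative to DMSO control.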

Inconclusive results are not listed. Activity calls are given as the source filed them. How the source made its calls, unless noted: active means hit-call score of the fitted dose curve at least 0.9, where 1 is the maximum; inactive means score below 0.9.

human Peroxisome Proliferator-activated Receptor alpha (PPARa), PPARA (gene 5465), sequence (Q07869 whole entry, looked up, the tested form may be a part): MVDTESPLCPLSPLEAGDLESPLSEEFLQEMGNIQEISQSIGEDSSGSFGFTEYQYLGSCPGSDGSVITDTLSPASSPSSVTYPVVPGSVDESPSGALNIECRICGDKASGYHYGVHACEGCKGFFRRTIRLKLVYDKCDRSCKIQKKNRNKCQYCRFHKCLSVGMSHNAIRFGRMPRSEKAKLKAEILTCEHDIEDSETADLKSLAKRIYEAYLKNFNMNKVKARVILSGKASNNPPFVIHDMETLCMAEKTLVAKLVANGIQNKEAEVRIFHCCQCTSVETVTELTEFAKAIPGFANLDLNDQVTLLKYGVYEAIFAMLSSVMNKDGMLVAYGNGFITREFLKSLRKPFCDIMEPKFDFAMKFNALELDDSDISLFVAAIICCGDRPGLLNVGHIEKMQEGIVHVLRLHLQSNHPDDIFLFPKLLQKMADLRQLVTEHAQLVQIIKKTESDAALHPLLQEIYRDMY
human Retinoid X Receptor beta (RXRb), RXRB (gene 6257), sequence (P28702 whole entry, looked up, the tested form may be a part): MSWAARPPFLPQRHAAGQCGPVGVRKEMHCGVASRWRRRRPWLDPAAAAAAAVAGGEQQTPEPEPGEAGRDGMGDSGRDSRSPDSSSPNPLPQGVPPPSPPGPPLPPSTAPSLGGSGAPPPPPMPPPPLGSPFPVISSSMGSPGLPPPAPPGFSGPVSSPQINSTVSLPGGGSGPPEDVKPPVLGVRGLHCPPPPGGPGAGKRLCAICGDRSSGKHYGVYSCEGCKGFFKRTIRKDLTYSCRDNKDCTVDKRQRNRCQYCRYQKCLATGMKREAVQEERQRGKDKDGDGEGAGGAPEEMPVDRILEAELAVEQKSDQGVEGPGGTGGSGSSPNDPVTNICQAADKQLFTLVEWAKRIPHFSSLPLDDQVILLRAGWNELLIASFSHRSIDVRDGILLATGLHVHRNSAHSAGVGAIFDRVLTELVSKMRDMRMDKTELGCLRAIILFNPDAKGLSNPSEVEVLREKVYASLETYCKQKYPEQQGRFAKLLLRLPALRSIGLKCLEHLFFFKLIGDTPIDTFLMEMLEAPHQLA
Peroxisome proliferator-activated receptor gamma (Homo sapiens), sequence (P37231 whole entry, looked up, the tested form may be a part): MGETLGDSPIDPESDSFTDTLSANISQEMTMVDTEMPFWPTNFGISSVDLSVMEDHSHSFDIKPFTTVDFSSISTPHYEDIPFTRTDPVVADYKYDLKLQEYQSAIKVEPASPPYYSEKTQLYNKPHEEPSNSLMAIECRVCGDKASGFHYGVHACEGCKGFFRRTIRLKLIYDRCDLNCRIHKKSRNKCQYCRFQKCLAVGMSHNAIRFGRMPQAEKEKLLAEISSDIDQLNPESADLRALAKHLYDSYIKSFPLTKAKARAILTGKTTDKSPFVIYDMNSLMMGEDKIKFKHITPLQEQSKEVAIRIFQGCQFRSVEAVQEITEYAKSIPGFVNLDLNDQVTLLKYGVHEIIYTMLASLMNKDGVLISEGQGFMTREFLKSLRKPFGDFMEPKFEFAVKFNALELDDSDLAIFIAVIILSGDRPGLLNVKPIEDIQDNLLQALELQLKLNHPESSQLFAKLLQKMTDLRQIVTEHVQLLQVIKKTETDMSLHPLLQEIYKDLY
E-selectin (Homo sapiens), sequence (P16581 whole entry, looked up): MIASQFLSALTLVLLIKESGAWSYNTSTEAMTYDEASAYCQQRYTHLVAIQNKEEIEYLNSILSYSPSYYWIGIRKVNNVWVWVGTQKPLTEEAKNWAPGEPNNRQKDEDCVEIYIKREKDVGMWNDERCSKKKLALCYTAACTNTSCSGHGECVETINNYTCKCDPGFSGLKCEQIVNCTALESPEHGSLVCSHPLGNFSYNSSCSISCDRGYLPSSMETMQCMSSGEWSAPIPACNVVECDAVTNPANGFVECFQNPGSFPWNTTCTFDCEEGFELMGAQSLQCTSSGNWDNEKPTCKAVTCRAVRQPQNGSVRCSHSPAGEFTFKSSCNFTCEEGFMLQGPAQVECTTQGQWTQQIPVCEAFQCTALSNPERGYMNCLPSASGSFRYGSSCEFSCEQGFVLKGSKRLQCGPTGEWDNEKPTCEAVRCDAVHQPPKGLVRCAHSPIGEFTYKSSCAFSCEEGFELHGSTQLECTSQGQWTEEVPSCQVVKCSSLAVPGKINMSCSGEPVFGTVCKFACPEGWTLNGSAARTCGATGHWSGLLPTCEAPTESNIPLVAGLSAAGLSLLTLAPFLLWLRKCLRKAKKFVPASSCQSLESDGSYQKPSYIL
human Peroxisome Proliferator-activated Receptor delta (PPARd), PPARD (gene 5467), sequence (Q03181 whole entry, looked up, the tested form may be a part): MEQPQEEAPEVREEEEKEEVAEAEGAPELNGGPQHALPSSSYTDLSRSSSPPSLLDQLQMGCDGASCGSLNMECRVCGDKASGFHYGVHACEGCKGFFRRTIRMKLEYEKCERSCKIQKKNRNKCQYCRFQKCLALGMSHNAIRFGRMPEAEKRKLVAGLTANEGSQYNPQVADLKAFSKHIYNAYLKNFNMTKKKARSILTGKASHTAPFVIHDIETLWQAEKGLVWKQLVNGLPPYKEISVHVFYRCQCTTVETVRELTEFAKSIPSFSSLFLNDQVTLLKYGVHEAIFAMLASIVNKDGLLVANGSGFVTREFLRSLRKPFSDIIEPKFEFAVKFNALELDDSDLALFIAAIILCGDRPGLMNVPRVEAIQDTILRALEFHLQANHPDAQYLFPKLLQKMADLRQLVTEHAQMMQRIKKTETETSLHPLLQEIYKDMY
Retinoic acid receptor RXR-alpha (Homo sapiens), sequence (P19793 whole entry, looked up, the tested form may be a part): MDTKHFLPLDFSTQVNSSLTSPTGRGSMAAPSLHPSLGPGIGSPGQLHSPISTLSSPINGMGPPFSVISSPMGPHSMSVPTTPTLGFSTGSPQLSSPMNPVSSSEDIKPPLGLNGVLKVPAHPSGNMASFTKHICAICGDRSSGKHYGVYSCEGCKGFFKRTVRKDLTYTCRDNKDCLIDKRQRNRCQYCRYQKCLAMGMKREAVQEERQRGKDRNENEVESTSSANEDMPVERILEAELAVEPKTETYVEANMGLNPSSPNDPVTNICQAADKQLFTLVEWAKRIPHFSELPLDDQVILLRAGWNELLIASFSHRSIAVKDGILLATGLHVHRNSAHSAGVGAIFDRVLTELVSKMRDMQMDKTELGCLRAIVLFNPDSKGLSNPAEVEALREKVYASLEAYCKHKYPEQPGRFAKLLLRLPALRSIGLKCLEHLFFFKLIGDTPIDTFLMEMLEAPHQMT
human Thyroid Receptor alpha (THRa1), THRA (gene 7067), sequence (P10827 whole entry, looked up, the tested form may be a part): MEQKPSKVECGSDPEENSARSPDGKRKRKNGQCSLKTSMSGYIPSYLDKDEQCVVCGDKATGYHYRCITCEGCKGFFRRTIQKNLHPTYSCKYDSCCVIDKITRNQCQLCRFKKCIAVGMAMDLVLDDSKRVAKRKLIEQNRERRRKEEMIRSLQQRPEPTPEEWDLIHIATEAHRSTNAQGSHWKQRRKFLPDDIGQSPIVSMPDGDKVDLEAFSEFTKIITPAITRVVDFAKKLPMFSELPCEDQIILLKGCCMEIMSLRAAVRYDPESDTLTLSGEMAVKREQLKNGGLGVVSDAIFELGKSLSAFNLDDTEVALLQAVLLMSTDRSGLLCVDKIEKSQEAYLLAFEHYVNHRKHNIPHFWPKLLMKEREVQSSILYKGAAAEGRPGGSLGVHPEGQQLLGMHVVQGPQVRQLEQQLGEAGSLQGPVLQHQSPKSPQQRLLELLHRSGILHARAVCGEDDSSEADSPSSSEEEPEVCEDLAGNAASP
Nuclear receptor subfamily 1 group I member 2 (Homo sapiens), sequence (O75469 whole entry, looked up, the tested form may be a part): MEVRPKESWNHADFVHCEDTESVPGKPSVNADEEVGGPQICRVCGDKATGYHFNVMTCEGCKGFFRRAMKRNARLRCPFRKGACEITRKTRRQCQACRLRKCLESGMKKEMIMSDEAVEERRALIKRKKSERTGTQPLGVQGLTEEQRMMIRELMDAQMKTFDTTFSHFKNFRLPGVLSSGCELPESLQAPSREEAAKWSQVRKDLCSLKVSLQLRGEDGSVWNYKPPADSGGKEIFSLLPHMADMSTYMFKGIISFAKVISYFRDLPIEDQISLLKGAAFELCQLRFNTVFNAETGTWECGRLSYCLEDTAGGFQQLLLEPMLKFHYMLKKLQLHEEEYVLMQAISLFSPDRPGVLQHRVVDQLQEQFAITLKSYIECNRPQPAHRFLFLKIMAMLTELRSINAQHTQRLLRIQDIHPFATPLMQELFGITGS
human RAR-related Orphan Receptor gamma (RORg), RORC (gene 6097), sequence (P51449 whole entry, looked up, the tested form may be a part): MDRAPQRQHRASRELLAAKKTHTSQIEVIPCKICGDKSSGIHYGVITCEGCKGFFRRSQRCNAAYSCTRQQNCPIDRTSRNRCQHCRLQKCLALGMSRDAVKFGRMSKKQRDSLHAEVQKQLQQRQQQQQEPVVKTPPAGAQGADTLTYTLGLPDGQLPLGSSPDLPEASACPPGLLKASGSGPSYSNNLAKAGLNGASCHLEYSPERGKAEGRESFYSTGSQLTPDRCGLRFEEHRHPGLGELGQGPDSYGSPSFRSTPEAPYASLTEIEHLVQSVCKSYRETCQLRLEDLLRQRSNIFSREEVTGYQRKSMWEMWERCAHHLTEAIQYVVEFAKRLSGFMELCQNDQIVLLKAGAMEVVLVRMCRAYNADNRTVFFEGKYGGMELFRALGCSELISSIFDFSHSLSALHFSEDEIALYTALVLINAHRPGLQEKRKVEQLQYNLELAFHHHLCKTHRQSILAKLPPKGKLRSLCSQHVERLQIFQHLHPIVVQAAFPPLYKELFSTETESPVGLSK
human RAR-related Orphan Receptor beta (RORb), RORB (gene 6096), sequence (Q92753 whole entry, looked up, the tested form may be a part): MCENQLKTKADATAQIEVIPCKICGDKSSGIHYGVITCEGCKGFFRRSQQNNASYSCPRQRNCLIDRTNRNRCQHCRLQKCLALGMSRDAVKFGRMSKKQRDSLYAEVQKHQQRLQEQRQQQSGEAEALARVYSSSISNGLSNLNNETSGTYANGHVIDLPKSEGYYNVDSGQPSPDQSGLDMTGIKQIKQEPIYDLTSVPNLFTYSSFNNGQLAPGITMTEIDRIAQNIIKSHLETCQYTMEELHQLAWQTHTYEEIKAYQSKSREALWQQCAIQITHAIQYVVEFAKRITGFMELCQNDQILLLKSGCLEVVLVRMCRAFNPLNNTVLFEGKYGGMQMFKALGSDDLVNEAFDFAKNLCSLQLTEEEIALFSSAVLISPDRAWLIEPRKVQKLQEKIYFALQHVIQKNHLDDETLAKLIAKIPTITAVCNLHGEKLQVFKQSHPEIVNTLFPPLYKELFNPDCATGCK

A word on the AC50: it is the concentration at which the activity in the assay is half-maximal. For the molecule `CCN(CC)C(=O)C(C)Oc1cccc2ccccc12` (stereo unspecified), the outcome in assay [1], in [3], in [4], in assay [8], in assay [9] and in [10] was inactive. Also, the result in assay [11], in [12], in [13] and in assay [14] was inactive. The AC50 was 10.8 µM (active) in assay [2], 6.69 µM (active) in assay [5], 50 µM (active) in [6] and 0.503 µM (active) in [7].

As for `COC(=O)NS(=O)(=O)c1ccc(N)cc1`, the result in assay [1], in assay [2], in assay [15], in [4], in assay [5] and in assay [6] was inactive. Besides, the call in [7], in assay [9], in assay [12], in assay [13] and in [14] was inactive.

For the molecule `COC(=O)NC(=S)Nc1ccccc1NC(=S)NC(=O)OC`, the result in [1], in assay [2], in [3], in assay [4], in [5] and in assay [6] was inactive. Moreover, the outcome in assay [7], in assay [8], in assay [10], in [16], in assay [17] and in assay [13] was inactive. Further, the results for the AC50 in assay [12] and in [14] were 5.15 µM (active) and 5.32 µM (active), respectively.

Take `N#Cc1c[nH]cc1-c1cccc2c1OC(F)(F)O2`: the outcome in [1], in [15], in assay [4], in assay [7], in [9] and in assay [10] was inactive. Further, the result in assay [16], in assay [12] and in [14] was inactive. For the same molecule, the AC50 in assay [2] is 20 µM (active); in assay [5] it was 5.61 µM (active); in [6] it was 19.5 µM (active); in assay [11], 1.68 µM (active); in assay [13] it was 20 µM (active).

Regarding `CNC(=O)N(C)c1nnc(C(C)(C)C)s1`, the result in assay [1], in [2], in [3], in [4], in [18] and in [19] was inactive. In addition, the outcome in assay [5], in assay [6], in assay [7], in assay [9], in assay [10] and in assay [12] was inactive. Moreover, the outcome in assay [13] and in assay [14] was inactive.

For `Nc1c(Cl)c(Cl)nc(C(=O)O)c1Cl`, the result in assay [1], in assay [2], in assay [15], in assay [4], in [5] and in assay [6] was inactive. Moreover, the result in [9], in assay [10], in assay [11], in assay [16], in assay [12] and in assay [17] was inactive. Moreover, the result in assay [13] and in [14] was inactive.

For the origin of these results see PubChem BioAssay (EPA / NIEHS).
